# In the supplement of paper PMC8728848:
# This excerpt belongs to a sample that is enriched for the strongest signals.
# B1: GNAT (Pseudomonas aeruginosa), Q9HV14 (protein)
# chain: MQLSHRPAETGDLETVAGFPQDRDELFYCYPKAIWPFSVAQLAAAIAERRGSTVAVHDGQVLGFANFYQWQHGDFCALGNMMVAPAARGLGVARYLIGVMENLAREQYKARLMKISCFNANAAGLLLYTQLGYQPRAIAERHDPDGRRVALIQMDKPLEP
# What was measured:
# Experiment in all cases: glycan array binding signal (z-score within array); higher = stronger binding
# Conditions in all cases: glycan notation: IUPAC condensed, linker removed
# [1] = target: Fuc(a1-2)Gal(b1-3)[Fuc(a1-4)]GlcNAc(b1-2)Man(a1-3)[Fuc(a1-2)Gal(b1-3)[Fuc(a1-4)]GlcNAc(b1-2)Man(a1-6)]Man(b1-4)GlcNAc(b1-4)GlcNAc
# Method in brief: (§1)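 Glycan array data came from 3228 arrays in the Consortium for Functional Glycomics database, and only arrays with an available protein sequence were kept. Glycan names were put into IUPAC-condensed notation, and columns mapping to the same glycan were averaged. The binding signal is a within-array Z-score, averaged across arrays of one protein sequence run at different concentrations or buffers and across linkers. A negative Z-score can be read as non-binding.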
# [2] = target: Fuc(a1-2)Gal(b1-3)[Fuc(a1-4)]GlcNAc(b1-3)[Fuc(a1-3)[Gal(b1-4)]GlcNAc(b1-6)]Gal(b1-4)Glc
# Method in brief: as §1
# [3] = target: Fuc(a1-2)Gal(b1-4)[Fuc(a1-3)]GlcNAc(b1-3)Gal(b1-4)[Fuc(a1-3)]GlcNAc(b1-3)Gal(b1-4)[Fuc(a1-3)]GlcNAc
# Method in brief: as §1
# [4] = target: Fuc(a1-2)Gal(b1-4)[Fuc(a1-3)]GlcNAc(b1-3)GalNAc
# Method in brief: as §1
# Fuc(a1-2)Gal6S(b1-4)Glc = target: Fuc(a1-2)Gal6S(b1-4)Glc
# Method in brief: as §1
# [5] = target: Fuc(a1-2)[Gal(a1-4)]Gal(b1-4)GlcNAc
# Method in brief: as §1
# [6] = target: Fuc(a1-2)[GalNAc(a1-3)]Gal(b1-3)GalNAc(a1-3)[Fuc(a1-2)]Gal(b1-4)GlcNAc
# Method in brief: as §1
# [7] = target: Fuc(a1-2)[GalNAc(a1-3)]Gal(b1-3)GlcNAc(b1-3)GalNAc
# Method in brief: as §1
# [8] = target: Fuc(a1-2)[GalNAc(a1-3)]Gal(b1-4)[Fuc(a1-3)]GlcNAc(b1-3)GalNAc
# Method in brief: as §1
# [9] = target: Fuc(a1-3)[Gal(b1-4)]GlcNAc(b1-6)GalNAc
# Method in brief: as §1
# [10] = target: Gal(a1-3)Gal(b1-3)GlcNAc(b1-2)Man(a1-3)[Gal(a1-3)Gal(b1-3)GlcNAc(b1-2)Man(a1-6)]Man(b1-4)GlcNAc(b1-4)GlcNAc
# Method in brief: as §1
# [11] = target: Gal(a1-3)Gal(b1-4)[Fuc(a1-3)]GlcNAc(b1-2)Man(a1-3)[Gal(a1-3)Gal(b1-4)[Fuc(a1-3)]GlcNAc(b1-2)Man(a1-6)]Man(b1-4)GlcNAc(b1-4)GlcNAc
# Method in brief: as §1
# [12] = target: Gal(b1-3)GlcNAc(b1-3)Gal(b1-3)GlcNAc
# Method in brief: as §1
# [13] = target: Gal(b1-3)[Fuc(a1-4)]GlcNAc(b1-3)Gal(b1-4)[Fuc(a1-3)]GlcNAc
# Method in brief: as §1
# [14] = target: Gal(b1-3)[Neu5Ac(a2-6)]GalNAc
# Method in brief: as §1
# [15] = target: Gal(b1-4)GalNAc(a1-3)[Fuc(a1-2)]Gal(b1-4)GlcNAc
# Method in brief: as §1
# [16] = target: Gal(b1-4)GlcNAc(b1-2)[Gal(b1-4)GlcNAc(b1-6)]Man(a1-6)[Gal(b1-4)GlcNAc(b1-2)Man(a1-3)]Man(b1-4)GlcNAc(b1-4)GlcNAc
# Method in brief: as §1
# [17] = target: Gal(b1-4)GlcNAc(b1-2)[Gal(b1-4)GlcNAc(b1-6)]Man(a1-6)[GlcNAc(b1-4)][Gal(b1-4)GlcNAc(b1-2)Man(a1-3)]Man(b1-4)GlcNAc(b1-4)GlcNAc
# Method in brief: as §1
# [18] = target: Gal(b1-4)GlcNAc(b1-3)Gal(b1-4)[Fuc(a1-3)GlcNAc(b1-6)]Gal(b1-4)Glc
# Method in brief: as §1
# [19] = target: Gal(b1-4)GlcNAc(b1-3)[Gal(b1-4)GlcNAc(b1-6)]Gal(b1-4)GlcNAc
# Method in brief: as §1
# Gal3S(b1-4)GlcNAc6S = target: Gal3S(b1-4)GlcNAc6S
# Method in brief: as §1
# [20] = target: Gal3S(b1-4)[Fuc(a1-3)]Glc
# Method in brief: as §1
# [21] = target: Gal3S(b1-4)[Fuc(a1-3)]Glc6S
# Method in brief: as §1
# Gal3S4S(b1-4)GlcNAc = target: Gal3S4S(b1-4)GlcNAc
# Method in brief: as §1
# Gal3S6S(b1-4)GlcNAc6S = target: Gal3S6S(b1-4)GlcNAc6S
# Method in brief: as §1
# [22] = target: GalNAc(b1-3)Gal(a1-4)Gal(b1-4)GlcNAc
# Method in brief: as §1
# Glc(a1-6)Glc(a1-6)Glc = target: Glc(a1-6)Glc(a1-6)Glc
# Method in brief: as §1
# [23] = target: GlcNAc(a1-4)Gal(b1-4)GlcNAc(b1-3)Gal(b1-4)[Fuc(a1-3)]GlcNAc(b1-3)Gal(b1-4)[Fuc(a1-3)]GlcNAc
# Method in brief: as §1
# [24] = target: GlcNAc(b1-2)[GlcNAc(b1-4)]Man(a1-3)[GlcNAc(b1-4)][GlcNAc(b1-2)Man(a1-6)]Man(b1-4)GlcNAc(b1-4)GlcNAc
# Method in brief: as §1
# [25] = target: GlcNAc(b1-2)[GlcNAc(b1-6)]Man(a1-6)[GlcNAc(b1-2)Man(a1-3)]Man(b1-4)GlcNAc(b1-4)GlcNAc
# Method in brief: as §1
# [26] = target: GlcNAc(b1-4)[GlcNAc(b1-6)]GalNAc
# Method in brief: as §1
# [27] = target: Neu5Ac(a2-3)Gal(b1-3)GlcNAc6S
# Method in brief: as §1
# [28] = target: Neu5Ac(a2-3)Gal(b1-4)GlcNAc(b1-3)Gal
# Method in brief: as §1
# [29] = target: Neu5Ac(a2-3)Gal(b1-4)GlcNAc(b1-6)[Neu5Ac(a2-3)Gal(b1-3)]GalNAc
# Method in brief: as §1
# [30] = target: Neu5Ac(a2-3)Gal(b1-4)[Fuc(a1-3)]GlcNAc(b1-3)GalNAc
# Method in brief: as §1
# [31] = target: Neu5Ac(a2-3)Gal(b1-4)[Fuc(a1-3)]GlcNAc(b1-6)[Gal(b1-3)]GalNAc
# Method in brief: as §1
# [32] = target: Neu5Ac(a2-3)[Neu5Ac(a2-6)]GalNAc
# Method in brief: as §1
# [33] = target: Neu5Ac(a2-6)Gal(b1-4)GlcNAc(b1-2)Man(a1-3)[GlcNAc(b1-2)Man(b1-4)GlcNAc(b1-2)Man(a1-6)]Man(b1-4)GlcNAc(b1-4)GlcNAc
# Method in brief: as §1
# [34] = target: Neu5Ac(a2-6)Gal(b1-4)GlcNAc(b1-3)Gal(b1-3)GlcNAc
# Method in brief: as §1
# Neu5Ac(a2-6)GalNAc = target: Neu5Ac(a2-6)GalNAc
# Method in brief: as §1
# [35] = target: Neu5Ac(a2-8)Neu5Ac(a2-3)[GalNAc(b1-4)]Gal(b1-4)Glc
# Method in brief: as §1
# Neu5Ac(b2-6)GalNAc = target: Neu5Ac(b2-6)GalNAc
# Method in brief: as §1
# [36] = target: Neu5Gc(a2-6)Gal(b1-4)GlcNAc
# Method in brief: as §1
binder,measurement,setting,value
B1,glycan array binding signal (z-score),[1],2.54
same,glycan array binding signal (z-score),[2],-0.247
same,glycan array binding signal (z-score),[3],-0.411
same,glycan array binding signal (z-score),[4],4.04
same,glycan array binding signal (z-score),Fuc(a1-2)Gal6S(b1-4)Glc,-0.374
same,glycan array binding signal (z-score),[5],-0.398
same,glycan array binding signal (z-score),[6],-0.345
same,glycan array binding signal (z-score),[7],5.4
same,glycan array binding signal (z-score),[8],4.86
same,glycan array binding signal (z-score),[9],5.07
same,glycan array binding signal (z-score),[10],2.69
same,glycan array binding signal (z-score),[11],4.4
same,glycan array binding signal (z-score),[12],0.929
same,glycan array binding signal (z-score),[13],-0.315
same,glycan array binding signal (z-score),[14],0.421
same,glycan array binding signal (z-score),[15],-0.14
same,glycan array binding signal (z-score),[16],1.21
same,glycan array binding signal (z-score),[17],-0.222
same,glycan array binding signal (z-score),[18],0.293
same,glycan array binding signal (z-score),[19],-0.269
same,glycan array binding signal (z-score),Gal3S(b1-4)GlcNAc6S,-0.322
same,glycan array binding signal (z-score),[20],-0.301
same,glycan array binding signal (z-score),[21],6.54
same,glycan array binding signal (z-score),Gal3S4S(b1-4)GlcNAc,-0.461
same,glycan array binding signal (z-score),Gal3S6S(b1-4)GlcNAc6S,-0.379
same,glycan array binding signal (z-score),[22],-0.284
same,glycan array binding signal (z-score),Glc(a1-6)Glc(a1-6)Glc,-0.33
same,glycan array binding signal (z-score),[23],3.72
same,glycan array binding signal (z-score),[24],-0.318
same,glycan array binding signal (z-score),[25],-0.257
same,glycan array binding signal (z-score),[26],-0.407
same,glycan array binding signal (z-score),[27],-0.165
same,glycan array binding signal (z-score),[28],-0.403
same,glycan array binding signal (z-score),[29],-0.097
same,glycan array binding signal (z-score),[30],2.77
same,glycan array binding signal (z-score),[31],5.03
same,glycan array binding signal (z-score),[32],-0.405
same,glycan array binding signal (z-score),[33],-0.293
same,glycan array binding signal (z-score),[34],-0.3
same,glycan array binding signal (z-score),Neu5Ac(a2-6)GalNAc,-0.404
same,glycan array binding signal (z-score),[35],-0.165
same,glycan array binding signal (z-score),Neu5Ac(b2-6)GalNAc,-0.413
same,glycan array binding signal (z-score),[36],-0.437
